The target of assay [1] is Calcium and integrin-binding protein 1 (Homo sapiens) (UniProt Q99828). Kind of assay: Primary qHTS for Identification of Calcium Integrin Binding Protein 1 (CIB1) Competitor (AID 1508620).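 Further: GST tagged CIB1 binding a fluorescein labelled alphaIIb integrin peptide tracer; top concentration of the series differs between compounds.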 The essentials: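 Fluorescence polarization competition: CIB1-GST (1 uM final) preincubated with compound 15 min at room temperature, then FITC-labeled alphaIIb peptide (100 nM final) added for another 15 min. Polarization read at Ex 480/Em 540.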
Chain of Calcium and integrin-binding protein 1 (Homo sapiens) (Q99828 whole entry, looked up): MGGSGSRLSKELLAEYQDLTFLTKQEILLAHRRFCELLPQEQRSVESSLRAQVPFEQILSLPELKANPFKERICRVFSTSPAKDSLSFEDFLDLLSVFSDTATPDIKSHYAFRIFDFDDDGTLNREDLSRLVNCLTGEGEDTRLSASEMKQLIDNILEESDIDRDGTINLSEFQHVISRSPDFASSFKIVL

Assay [2] concerns the target Cytochrome P450 2D6 (Homo sapiens) (UniProt P10635). In words: Cytochrome P450 family 2 subfamily D member 6 (CYP2D6) small molecule antagonists: luciferase biochemical (cell-free) qHTS assay (AID 1645840; active means well fitted curve in the direction sought with a large enough effect in the repeat runs; an effect the other way counts as inactive or inconclusive; further: nearly all actives have a fitted effect of over 55% in size; further: potency means the concentration at half of the fitted maximal effect). The method, boiled down: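 P450-Glo CYP2D6 system: proluciferin substrate converted by enzyme to luciferin, read by luminescence proportional to activity. Enzyme-substrate mix with compound 10 min at room temperature, then NADPH regeneration 1 h before detection reagent.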
In general terms: Quantitative high-throughput screening tests each substance at several concentrations.

The target of assay [3] is Cytochrome P450 2C9 (Homo sapiens) (UniProt P11712). In words: Cytochrome P450 family 2 subfamily C member 9 (CYP2C9) small molecule antagonists: luciferase biochemical (cell-free) qHTS assay (AID 1645842; active means well fitted curve in the direction sought with a large enough effect in the repeat runs; an effect the other way counts as inactive or inconclusive; further: nearly all actives have a fitted effect of over 55% in size; further: potency means the concentration at half of the fitted maximal effect). The essentials:
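P450-Glo CYP2C9 system: proluciferin substrate with enzyme in mix containing 0.4% BSA, 10 min at room temperature, then NADPH regeneration solution added and incubated 1 h at 37C. Detection reagent stopped reaction; luminescence read after 20 min as RLU.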

A short description of assay [4]: Primary qHTS for inhibitors of nuclear receptor binding SET domain protein 2 (NSD2) in an isogenic RCH-ACV NSD2 p.E1099K mutant (9B) (AID 1645876). Further: nearly all actives have a fitted effect of over 70% in size. Further: potency means the concentration at half of the fitted maximal effect.
A short description of assay [5]: Primary qHTS for inhibitors of nuclear receptor binding SET domain protein 2 (NSD2) in an RCH-ACV wild type WT cells (2C) (AID 1645877). Further: nearly all actives have a fitted effect of over 70% in size. Further: potency means the concentration at half of the fitted maximal effect.

Potency data for 7 compounds are collected here from PubChem BioAssay (NCATS).

Where “and” joins values, the source holds several entries; their conditions need not be identical. Equal entries are not always repeated. Inconclusive results are not listed. Calls of active or inactive are those of the source. Unless noted, the call rests on the fitted dose curve; in most records, active means well fitted curve in the direction sought with a large enough effect; inconclusive means small, poorly fitted or top-dose-only effect, or another doubt; inactive means no such curve, though single readings can be large; an effect the other way counts as inactive or inconclusive.

Chain of Cytochrome P450 2D6 (Homo sapiens) (P10635 whole entry, looked up): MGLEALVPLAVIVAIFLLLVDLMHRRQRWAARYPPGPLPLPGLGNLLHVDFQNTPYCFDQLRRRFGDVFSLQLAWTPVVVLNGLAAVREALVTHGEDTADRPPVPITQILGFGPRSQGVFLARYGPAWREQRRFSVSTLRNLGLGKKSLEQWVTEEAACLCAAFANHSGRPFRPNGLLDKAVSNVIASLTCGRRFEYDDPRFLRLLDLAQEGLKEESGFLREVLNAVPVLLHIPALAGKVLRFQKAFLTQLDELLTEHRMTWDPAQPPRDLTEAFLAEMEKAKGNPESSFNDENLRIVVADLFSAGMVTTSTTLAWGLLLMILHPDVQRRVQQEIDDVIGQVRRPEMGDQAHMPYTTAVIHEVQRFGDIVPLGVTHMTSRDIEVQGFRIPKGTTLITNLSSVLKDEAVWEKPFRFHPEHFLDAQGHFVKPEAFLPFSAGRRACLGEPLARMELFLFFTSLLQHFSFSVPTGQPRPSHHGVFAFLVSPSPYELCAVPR
Chain of Cytochrome P450 2C9 (Homo sapiens) (P11712 whole entry, looked up): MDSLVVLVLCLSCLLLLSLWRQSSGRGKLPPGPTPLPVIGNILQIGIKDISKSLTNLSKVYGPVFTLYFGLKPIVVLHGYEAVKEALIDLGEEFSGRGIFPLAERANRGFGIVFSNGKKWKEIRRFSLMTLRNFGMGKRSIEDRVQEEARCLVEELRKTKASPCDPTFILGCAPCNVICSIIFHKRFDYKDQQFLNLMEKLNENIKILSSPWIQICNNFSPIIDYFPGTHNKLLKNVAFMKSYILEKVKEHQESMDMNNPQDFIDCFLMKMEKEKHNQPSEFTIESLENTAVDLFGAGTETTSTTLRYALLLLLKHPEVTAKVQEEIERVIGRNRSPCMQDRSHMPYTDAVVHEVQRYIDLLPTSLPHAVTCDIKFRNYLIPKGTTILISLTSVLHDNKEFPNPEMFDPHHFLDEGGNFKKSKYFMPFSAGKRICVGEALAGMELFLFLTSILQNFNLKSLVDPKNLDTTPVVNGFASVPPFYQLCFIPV

On to `CC(C)(C)Oc1ccc(OCC2Cc3ccccc3CN2C(=O)c2cccc3ccccc23)cc1` (stereo not given), for which the Potency result in assay [1], in assay [2], in assay [4] and in assay [5] was “inactive” throughout. The Potency in assay [3] is 1.69 µM (active).

Consider `CN(C)C(=O)NC1(c2ccccc2)CCN(CCC[C@]2(c3ccc(Cl)c(Cl)c3)CCCN(C(=O)c3ccccc3)C2)CC1`, for which the Potency entry in assay [1] is “inactive”. Besides, the Potency in assay [2] is 3.38 µM (active); in assay [3] it was 21.3 µM (active); in assay [4] it was 3.25 µM (active); in assay [5], 2.9 µM (active).

On to `Fc1ccc(N2CCCCC2)c(NC(=S)c2ccncc2)c1`, for which the Potency result in assay [1] is “inactive”. Further, the Potency in assay [2] was 1.69 µM (active); in assay [3], 6.01 µM (active); in assay [4] it was 10.3 µM (active); in assay [5], 12.9 µM (active).

As for `C=CC(=O)Nc1cc(-n2c(=O)ccc3cnc4ccc(-c5ccc(NS(C)(=O)=O)cc5)cc4c32)ccc1C`, the Potency result in assay [1] and in assay [2] was “inactive” each time. Moreover, the Potency is 1.51 µM (active) in assay [3], 3.26 µM (active) in assay [4] and 3.66 µM (active) in assay [5].

In the case of `COc1ccc(Cl)c(Nc2ncnc3cc(OCC4CCN(C)CC4)c(OC)cc23)c1`, the Potency entry in assay [1], in assay [2] and in assay [3] was “inactive” each time. The Potency in assay [4] and in assay [5] was 13.2 µM (active) each time.

`COc1cc2c(cc1OC(C)C)[C@H](c1ccc(Cl)cc1)N(c1ccc(N(C)CC3CCC(N4CCN(C)C(=O)C4)CC3)cc1)C(=O)C2` (stereo not given in full): the Potency entry in assay [1] is “inactive”. The Potency in assay [2] was 21.3 µM (active); in assay [3] it was 6.74 µM (active); in assay [4], 1.83 µM (active) and 2.09 µM (active); in assay [5], 817 nM (active) and 1.18 µM (active).

Consider `Cc1cc(N2CCOCC2)ccc1Nc1nc(NC2CCCCC2)c2[nH]cnc2n1`, for which the Potency result in assay [1] and in assay [2] was “inactive” each time. The Potency was 13.5 µM (active) in assay [3], 1.29 µM (active) in assay [4] and 8.33 µM (active) in assay [5].
